Consider 24 molecules from the supplement of paper PMC8285479.

Counter-ions that a name gives are not always drawn. ± gives the standard deviation of the averaged measurements. The full ranking holds about 1,900 compounds; the median of “normalised cell viability (NPI; 0 = phenylarsine oxide control, 1 = DMSO control)” is about 1, and the lowest 2% start at about 0.039. This is one part of a sample in which the lowest values are shown more often than they occur.

The assay deals with NCI-H1944. The assay is described as follows: normalised cell viability (NPI; 0 = phenylarsine oxide control, 1 = DMSO control) (fraction of DMSO control); NCI-H1944 is a non-small cell lung cancer line; higher = more viable cells (less compound toxicity). The note with it: 6 days.
Setting [1] is: glucocorticoid arm: hydrocortisone 2.75 uM co-treatment, compound 1 µM.
[2] abbreviates: glucocorticoid arm: hydrocortisone 2.75 uM co-treatment, compound 5 µM.
Where [3] appears, read: glucocorticoid arm: hydrocortisone 2.75 uM pre-treated 2 days and continued, compound 1 µM.
[4] abbreviates: glucocorticoid arm: hydrocortisone 2.75 uM pre-treated 2 days and continued, compound 5 µM.
Where [5] appears, read: glucocorticoid arm: vehicle, compound 1 µM.
[6] abbreviates: glucocorticoid arm: vehicle, compound 5 µM.
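Also: CTB read-out in 384-well plates, triplicate wells, NPI normalised per plate against 1 µM phenylarsine oxide (0) and 0.1% DMSO (1) controls.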

For the molecule `O=C(c1ccc(Cl)cc1)N1CCN(c2ccc([N+](=O)[O-])c3ncccc23)CC1`, the normalised cell viability reads like this: under setting [1], 1.01 ± 0.013; under setting [2], 1.01 ± 0.027; under setting [3], 0.992 ± 0.014; under setting [4], 0.996 ± 0.014; under setting [5], 0.997 ± 0.015; under setting [6], 1 ± 0.021.

Take `CN(C)C(=O)C(CCN1CCC(O)(c2ccc(Cl)cc2)CC1)(c1ccccc1)c1ccccc1` [Loperamide HCl]: the normalised cell viability under setting [1] worked out at 1.02 ± 0.026; the normalised cell viability under setting [2] was 0.893 ± 0.035; the normalised cell viability under setting [3] was determined as 1.047 ± 0.0058; the normalised cell viability under setting [4] is 0.984 ± 0.012; the normalised cell viability under setting [5] was 1.017 ± 0.0058; the normalised cell viability under setting [6] worked out at 0.919 ± 0.0099.

For `OC1(c2ccc(Cl)cc2)CCN(Cc2c[nH]c3ccccc23)CC1`, the normalised cell viability is 0.972 ± 0.021 under setting [1]; 0.852 ± 0.052 under setting [2]; 1.003 ± 0.0061 under setting [3]; 1.04 ± 0.086 under setting [4]; 0.9753 ± 0.0065 under setting [5]; 0.988 ± 0.01 under setting [6].

For the molecule `O=C(CCCN1CCC(O)(c2ccc(Cl)cc2)CC1)c1ccc(F)cc1` [Haloperidol], the normalised cell viability came out at 0.996 ± 0.013 under setting [1]; 0.93 ± 0.023 under setting [2]; 1.01 under setting [3]; 1.01 ± 0.025 under setting [4]; 0.9843 ± 0.0035 under setting [5]; 0.985 ± 0.002 under setting [6].

Regarding `CN(C)C(=O)C(CCN1CCC(O)(c2ccc(Cl)cc2)CC1)(c1ccccc1)c1ccccc1` [Loperamide hydrochloride], the normalised cell viability runs as follows: under setting [1], 0.9953 ± 0.0042; under setting [2], 0.405 ± 0.032; under setting [3], 1.017 ± 0.0058; under setting [4], 0.87 ± 0.29; under setting [5], 1; under setting [6], 0.0171 ± 0.0045.

For the molecule `Nc1nc2[nH]cnc2c(=S)[nH]1` [Thioguanine], the normalised cell viability runs as follows: under setting [1], 0.931 ± 0.0046; under setting [2], 0.423 ± 0.024; under setting [3], 0.9813 ± 0.0011; under setting [4], 0.754 ± 0.04; under setting [5], 0.9133 ± 0.0051; under setting [6], 0.119 ± 0.011.

`Cc1[nH]c2ccccc2c1CCNCc1ccc(/C=C/C(=O)NO)cc1` [Panobinostat (LBH589)]: the normalised cell viability turned out to be 0.00703 ± 0.0011 under setting [1]; 0.00134 ± 0.00097 under setting [2]; 0.00592 ± 0.0022 under setting [3]; 0.00214 ± 0.0018 under setting [4]; 0.00625 ± 0.001 under setting [5]; 9e-05 ± 0.00045 under setting [6].

Turning to `Cc1[nH]c2ccccc2c1C1=C(NCCc2ccc(F)cc2)C(=O)N(C)C1=O`, the normalised cell viability was found to be 0.964 ± 0.019 under setting [1]; 0.962 ± 0.053 under setting [2]; 0.988 ± 0.011 under setting [3]; 0.973 ± 0.021 under setting [4]; 0.977 ± 0.007 under setting [5]; 0.9803 ± 0.0047 under setting [6].

With `CC(C)N(CCCNC(=O)Nc1ccc(C(C)(C)C)cc1)C[C@H]1O[C@@H](n2ccc3c(N)ncnc32)[C@H](O)[C@@H]1O`, the normalised cell viability runs as follows: under setting [1], 1.003 ± 0.0058; under setting [2], 1.07 ± 0.025; under setting [3], 0.984 ± 0.0053; under setting [4], 1.04 ± 0.01; under setting [5], 1.002 ± 0.0068; under setting [6], 1.002 ± 0.0076.

As for `CCOC(=O)[C@]12CC1/C(=N\O)c1ccccc1O2` (some centres undefined), the normalised cell viability reads like this: under setting [1], 1.017 ± 0.0058; under setting [2], 1.01 ± 0.024; under setting [3], 1.007 ± 0.0058; under setting [4], 1.02; under setting [5], 0.997 ± 0.013; under setting [6], 1.002 ± 0.0068.

`C[N+](C)(C)CCO.[Br-]` [Choline bromide]: the normalised cell viability amounted to 1.017 ± 0.0058 under setting [1]; 1 ± 0.019 under setting [2]; 1.017 ± 0.0058 under setting [3]; 1.02 under setting [4]; 0.995 ± 0.0078 under setting [5]; 0.998 ± 0.014 under setting [6].

For the molecule `CC(C(=O)Nc1cccc(/N=C/c2c(O)ccc3ccccc23)c1)c1ccccc1` (centres undefined) [Salermide], the normalised cell viability stood at 0.999 ± 0.014 under setting [1]; 1.01 ± 0.02 under setting [2]; 0.9942 ± 0.0055 under setting [3]; 1 ± 0.035 under setting [4]; 0.9967 ± 0.0083 under setting [5]; 1.002 ± 0.01 under setting [6].

For the molecule `O=C(c1ccc(F)cc1)N1CCCC(c2nc(-c3ccc(F)cc3)no2)C1` (centres undefined), the normalised cell viability by setting is: under setting [1], 1.03 ± 0.015; under setting [2], 1.023 ± 0.0058; under setting [3], 1.02 ± 0.011; under setting [4], 1.013 ± 0.0058; under setting [5], 1.01; under setting [6], 1.001 ± 0.0078.

With `Cn1ncnc1[C@H]1c2n[nH]c(=O)c3cc(F)cc(c23)N[C@@H]1c1ccc(F)cc1`, the normalised cell viability is, setting by setting: under setting [1], 0.996 ± 0.012; under setting [2], 0.934 ± 0.028; under setting [3], 1.01 ± 0.017; under setting [4], 1.05 ± 0.015; under setting [5], 0.436 ± 0.0095; under setting [6], 0.28 ± 0.016.

On to `CCN(CC)CCCC(C)Nc1c2ccc(Cl)cc2nc2ccc(OC)cc12` (centres undefined) [Quinacrine dihydrochloride], for which the normalised cell viability by setting is: under setting [1], 0.999 ± 0.021; under setting [2], 0.00304 ± 0.0019; under setting [3], 1.01 ± 0.023; under setting [4], 1.01 ± 0.014; under setting [5], 0.995 ± 0.014; under setting [6], 0.00159 ± 0.0012.

Turning to `CCN(CC)CCCC(C)Nc1ccnc2cc(Cl)ccc12` (centres undefined) [Chloroquine diphosphate], the normalised cell viability by setting is: under setting [1], 1 ± 0.015; under setting [2], 0.752 ± 0.026; under setting [3], 1.001 ± 0.009; under setting [4], 0.963 ± 0.04; under setting [5], 0.9793 ± 0.0076; under setting [6], 0.947 ± 0.013.

Regarding `C=CC(=O)Nc1ccc2ncnc(Nc3ccc(OCc4cccc(F)c4)c(Cl)c3)c2c1`, the normalised cell viability is 0.905 ± 0.016 under setting [1]; 0.854 ± 0.043 under setting [2]; 0.92 ± 0.014 under setting [3]; 0.93 ± 0.023 under setting [4]; 0.815 ± 0.021 under setting [5]; 0.623 ± 0.016 under setting [6].

Regarding `CS(=O)(=O)CCNCc1ccc(-c2ccc3ncnc(Nc4ccc(OCc5cccc(F)c5)c(Cl)c4)c3c2)o1` [Lapatinib Ditosylate (Tykerb)], the normalised cell viability is, setting by setting: under setting [1], 0.945 ± 0.0092; under setting [2], 0.916 ± 0.017; under setting [3], 0.981 ± 0.021; under setting [4], 0.938 ± 0.028; under setting [5], 0.911 ± 0.02; under setting [6], 0.868 ± 0.022.

In the case of `CS(=O)(=O)CCNCc1ccc(-c2ccc3ncnc(Nc4ccc(OCc5cccc(F)c5)c(Cl)c4)c3c2)o1` [Lapatinib ditosylate; Lapatinib; Lapatinib Ditosylate], the normalised cell viability came out at 0.9643 ± 0.0055 under setting [1]; 0.00258 ± 0.00055 under setting [2]; 0.968 ± 0.014 under setting [3]; 0.0327 ± 0.0022 under setting [4]; 0.947 ± 0.0092 under setting [5]; 0.00168 ± 0.00026 under setting [6].

On to `CCCCC#Cc1nc(N)c2ncn([C@@H]3O[C@H](C(=O)NCC)[C@@H](O)[C@H]3O)c2n1`, for which the normalised cell viability under setting [1] was determined as 1.01 ± 0.015; the normalised cell viability under setting [2] was determined as 0.979 ± 0.011; the normalised cell viability under setting [3] is 1.007 ± 0.0058; the normalised cell viability under setting [4] came out at 1.01 ± 0.014; the normalised cell viability under setting [5] amounted to 1.01; the normalised cell viability under setting [6] is 1.003 ± 0.0058.

For the molecule `O=c1[nH]cc(F)c(=O)[nH]1` [5-Fluorouracil], the normalised cell viability runs as follows: under setting [1], 0.98 ± 0.002; under setting [2], 0.766 ± 0.0085; under setting [3], 0.981 ± 0.012; under setting [4], 0.984 ± 0.015; under setting [5], 0.9837 ± 0.0084; under setting [6], 0.729 ± 0.03.

Regarding `O=c1[nH]cc(F)c(=O)[nH]1` [5-Fluorouracil; Fluorouracil], the normalised cell viability was determined as 1.043 ± 0.0058 under setting [1]; 0.706 ± 0.037 under setting [2]; 1.01 ± 0.015 under setting [3]; 0.838 ± 0.011 under setting [4]; 0.971 ± 0.0044 under setting [5]; 0.522 ± 0.032 under setting [6].

For `CN(C(Cc1ccc(OS(=O)(=O)c2cccc3cnccc23)cc1)C(=O)N1CCN(c2ccccc2)CC1)S(=O)(=O)c1cccc2cnccc12` (centres undefined), the normalised cell viability is, setting by setting: under setting [1], 1.02 ± 0.011; under setting [2], 0.993 ± 0.015; under setting [3], 1.007 ± 0.0058; under setting [4], 0.974 ± 0.029; under setting [5], 1.01; under setting [6], 1.01.

Consider `CN1CC[C@@H](c2c(O)cc(O)c3c(=O)cc(-c4ccccc4Cl)oc23)[C@@H]1CO`, for which the normalised cell viability runs as follows: under setting [1], 0.183 ± 0.011; under setting [2], 0.031 ± 0.004; under setting [3], 0.601 ± 0.026; under setting [4], 0.0698 ± 0.0051; under setting [5], 0.0431 ± 0.0039; under setting [6], 0.00913 ± 0.002.
